# From paper PMC7862700, “An all-to-all approach to the identification of sequence-specific readers for epigenetic DNA modifications on cytosine”
# Legend:
# Test in all cases: DAPPL (digital affinity profiling via proximity ligation, sequencing); 10 mM Tris-HCl pH 7.5, 50 mM NaCl, 1 mM DTT, 4% glycerol, room temperature, 30 min; GST-TFs on glutathione beads, 16-mer random dsDNA library, 0.1% formaldehyde crosslink after washing; high values mean tight binding
# Details in all cases: protein: recombinant; tags: N-terminal GST; dsDNA, one strand shown
# [1] = molecular target: T1, FLI1 (Homo sapiens, UniProt Q01543 1-452)
# T1 sequence: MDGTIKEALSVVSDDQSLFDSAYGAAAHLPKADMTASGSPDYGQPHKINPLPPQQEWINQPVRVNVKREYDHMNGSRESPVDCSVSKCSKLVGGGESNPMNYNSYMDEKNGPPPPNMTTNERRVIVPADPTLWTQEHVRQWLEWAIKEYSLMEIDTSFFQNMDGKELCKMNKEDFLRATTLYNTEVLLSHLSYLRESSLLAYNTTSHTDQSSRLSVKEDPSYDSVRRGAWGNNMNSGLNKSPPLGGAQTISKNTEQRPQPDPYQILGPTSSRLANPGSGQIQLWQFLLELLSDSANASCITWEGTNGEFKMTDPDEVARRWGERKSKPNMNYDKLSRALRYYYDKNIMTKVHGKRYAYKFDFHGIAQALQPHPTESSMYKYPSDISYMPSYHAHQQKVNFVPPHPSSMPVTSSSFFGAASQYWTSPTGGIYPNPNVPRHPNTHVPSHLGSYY
# In short: (§1)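 Human transcription factors carrying a GST fusion were produced in yeast, bound to glutathione beads, tagged with DNA barcodes and pooled together with a tag-only sample. Each pool was held with 200 nmole of a random double-stranded 16-mer DNA library in Tris/NaCl/DTT/glycerol buffer for 30 min at room temperature, then washed, crosslinked in 0.1% formaldehyde, proximity-ligated with BsaI/T4 ligase (1 h, 37 °C), PCR-amplified and sequenced on an Illumina NextSeq500. Binding signal is the read frequency of each hexamer for a given factor divided by its frequency in the tag-only sample.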
# [2] = molecular target: T2, ELK1 (Homo sapiens, UniProt P19419 1-428)
# T2 sequence: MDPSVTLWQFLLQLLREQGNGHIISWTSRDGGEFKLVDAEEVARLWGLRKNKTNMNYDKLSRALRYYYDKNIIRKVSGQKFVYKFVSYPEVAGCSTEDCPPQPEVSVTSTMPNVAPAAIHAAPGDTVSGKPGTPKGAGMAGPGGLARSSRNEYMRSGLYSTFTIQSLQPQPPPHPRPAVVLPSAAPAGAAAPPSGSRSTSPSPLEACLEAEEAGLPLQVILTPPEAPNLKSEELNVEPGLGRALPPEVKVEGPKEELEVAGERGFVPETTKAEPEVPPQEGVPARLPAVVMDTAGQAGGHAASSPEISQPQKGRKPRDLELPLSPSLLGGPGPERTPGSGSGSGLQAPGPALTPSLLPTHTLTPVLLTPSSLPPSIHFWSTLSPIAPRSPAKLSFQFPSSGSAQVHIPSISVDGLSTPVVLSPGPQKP
# In short: as §1
# [3] = molecular target: T3, GABPA (Homo sapiens, UniProt Q06546 1-454)
# T3 sequence: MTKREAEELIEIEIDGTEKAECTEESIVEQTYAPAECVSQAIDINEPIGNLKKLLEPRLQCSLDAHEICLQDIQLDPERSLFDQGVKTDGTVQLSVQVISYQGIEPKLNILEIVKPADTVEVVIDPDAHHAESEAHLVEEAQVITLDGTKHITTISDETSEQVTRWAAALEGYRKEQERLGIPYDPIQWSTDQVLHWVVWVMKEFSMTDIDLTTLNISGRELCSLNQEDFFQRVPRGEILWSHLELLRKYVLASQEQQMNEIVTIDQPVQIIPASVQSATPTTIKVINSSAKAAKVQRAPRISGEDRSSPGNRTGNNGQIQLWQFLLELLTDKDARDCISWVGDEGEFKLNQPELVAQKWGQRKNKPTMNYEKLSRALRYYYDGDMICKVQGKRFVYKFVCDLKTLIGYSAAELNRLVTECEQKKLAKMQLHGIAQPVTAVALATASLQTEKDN
# In short: as §1
# [4] = molecular target: T4, ERG (Homo sapiens, UniProt P11308 1-479)
# T4 sequence: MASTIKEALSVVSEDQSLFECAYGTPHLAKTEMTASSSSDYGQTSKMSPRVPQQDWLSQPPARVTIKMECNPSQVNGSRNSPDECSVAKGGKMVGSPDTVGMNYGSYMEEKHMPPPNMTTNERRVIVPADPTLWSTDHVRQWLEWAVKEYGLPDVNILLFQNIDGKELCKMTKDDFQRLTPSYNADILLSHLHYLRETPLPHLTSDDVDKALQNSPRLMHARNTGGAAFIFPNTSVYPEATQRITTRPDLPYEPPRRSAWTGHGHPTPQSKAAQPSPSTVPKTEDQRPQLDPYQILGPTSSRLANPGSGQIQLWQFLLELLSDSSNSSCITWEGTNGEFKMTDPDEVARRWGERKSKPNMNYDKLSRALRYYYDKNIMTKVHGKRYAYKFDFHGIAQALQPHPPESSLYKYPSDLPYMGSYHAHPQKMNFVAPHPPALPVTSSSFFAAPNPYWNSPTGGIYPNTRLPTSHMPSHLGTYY
# In short: as §1
# [5] = molecular target: ELF1 (Homo sapiens, UniProt P32519 1-619)
# In short: as §1
# [6] = molecular target: T5, EHF (Homo sapiens, UniProt Q9NZC4 1-300)
# T5 sequence: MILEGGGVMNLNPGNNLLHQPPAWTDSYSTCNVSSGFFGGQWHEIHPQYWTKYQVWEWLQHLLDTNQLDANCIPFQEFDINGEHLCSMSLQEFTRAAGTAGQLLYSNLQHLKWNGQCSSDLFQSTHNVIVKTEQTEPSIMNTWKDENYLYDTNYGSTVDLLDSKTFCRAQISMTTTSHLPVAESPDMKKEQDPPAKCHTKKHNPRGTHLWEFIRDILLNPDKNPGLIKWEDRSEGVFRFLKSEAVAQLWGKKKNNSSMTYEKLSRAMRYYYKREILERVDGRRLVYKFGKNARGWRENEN
# In short: as §1
# [7] = molecular target: SPI1 (Homo sapiens, UniProt P17947 1-270)
# In short: as §1
# [8] = molecular target: SPIB (Homo sapiens, UniProt Q01892 1-262)
# In short: as §1
# [9] = molecular target: T6, ELK3 (Homo sapiens, UniProt P41970 1-407)
# T6 sequence: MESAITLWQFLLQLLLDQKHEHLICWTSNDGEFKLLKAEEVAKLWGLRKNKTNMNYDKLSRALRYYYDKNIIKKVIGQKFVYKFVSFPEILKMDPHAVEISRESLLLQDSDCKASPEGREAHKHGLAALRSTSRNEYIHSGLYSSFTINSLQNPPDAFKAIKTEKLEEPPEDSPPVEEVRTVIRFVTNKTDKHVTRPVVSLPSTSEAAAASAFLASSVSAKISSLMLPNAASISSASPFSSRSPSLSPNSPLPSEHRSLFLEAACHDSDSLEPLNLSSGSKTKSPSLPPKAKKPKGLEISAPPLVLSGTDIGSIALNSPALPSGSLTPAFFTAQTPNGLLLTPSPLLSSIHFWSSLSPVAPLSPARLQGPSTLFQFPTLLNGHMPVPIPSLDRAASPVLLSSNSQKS
# In short: as §1
# SPIB, sequence (Q01892 whole entry): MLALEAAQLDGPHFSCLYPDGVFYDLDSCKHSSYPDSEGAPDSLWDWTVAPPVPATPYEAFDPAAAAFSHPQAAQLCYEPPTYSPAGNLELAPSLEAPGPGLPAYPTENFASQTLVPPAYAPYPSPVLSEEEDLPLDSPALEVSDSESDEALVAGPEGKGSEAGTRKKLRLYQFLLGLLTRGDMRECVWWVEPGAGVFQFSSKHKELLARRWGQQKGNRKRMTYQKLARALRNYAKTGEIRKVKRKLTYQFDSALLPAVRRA
# ELF1, sequence (P32519 whole entry): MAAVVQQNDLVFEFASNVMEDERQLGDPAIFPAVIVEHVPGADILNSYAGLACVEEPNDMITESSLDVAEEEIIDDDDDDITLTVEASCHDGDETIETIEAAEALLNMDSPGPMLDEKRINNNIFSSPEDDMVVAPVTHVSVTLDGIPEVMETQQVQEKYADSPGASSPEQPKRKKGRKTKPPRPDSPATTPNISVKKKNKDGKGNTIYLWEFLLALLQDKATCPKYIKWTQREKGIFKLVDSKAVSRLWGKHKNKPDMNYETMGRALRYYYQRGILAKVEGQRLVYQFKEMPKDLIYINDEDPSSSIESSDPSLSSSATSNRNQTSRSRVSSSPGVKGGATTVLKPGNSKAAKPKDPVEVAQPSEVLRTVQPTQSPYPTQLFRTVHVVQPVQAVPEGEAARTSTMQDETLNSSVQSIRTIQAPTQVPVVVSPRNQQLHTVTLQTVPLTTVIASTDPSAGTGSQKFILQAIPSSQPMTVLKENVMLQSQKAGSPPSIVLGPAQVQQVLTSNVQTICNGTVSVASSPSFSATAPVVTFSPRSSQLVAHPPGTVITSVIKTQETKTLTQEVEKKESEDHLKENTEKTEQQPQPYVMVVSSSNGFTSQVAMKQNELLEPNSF
Sequence,binding signal [1],binding signal [2],binding signal [3],binding signal [4],binding signal [5],binding signal [6],binding signal [7],binding signal [8],binding signal [9]
TATCAC,"1.33 fold enrichment (6-mer frequency, TF over GST control)","1.25 fold enrichment (6-mer frequency, TF over GST control)","1.04 fold enrichment (6-mer frequency, TF over GST control)","1.17 fold enrichment (6-mer frequency, TF over GST control)","1.3 fold enrichment (6-mer frequency, TF over GST control)","1.19 fold enrichment (6-mer frequency, TF over GST control)","1.28 fold enrichment (6-mer frequency, TF over GST control)","1.22 fold enrichment (6-mer frequency, TF over GST control)","1.23 fold enrichment (6-mer frequency, TF over GST control)"
ATAATA,"1.13 fold enrichment (6-mer frequency, TF over GST control)","1.07 fold enrichment (6-mer frequency, TF over GST control)","1.18 fold enrichment (6-mer frequency, TF over GST control)","1.17 fold enrichment (6-mer frequency, TF over GST control)","1.23 fold enrichment (6-mer frequency, TF over GST control)","1.24 fold enrichment (6-mer frequency, TF over GST control)","1.18 fold enrichment (6-mer frequency, TF over GST control)","1.18 fold enrichment (6-mer frequency, TF over GST control)","1.11 fold enrichment (6-mer frequency, TF over GST control)"
CCCCAA,"1.1 fold enrichment (6-mer frequency, TF over GST control)","1.16 fold enrichment (6-mer frequency, TF over GST control)","1.16 fold enrichment (6-mer frequency, TF over GST control)","1.18 fold enrichment (6-mer frequency, TF over GST control)","1.19 fold enrichment (6-mer frequency, TF over GST control)","1.23 fold enrichment (6-mer frequency, TF over GST control)","1.2 fold enrichment (6-mer frequency, TF over GST control)","1.07 fold enrichment (6-mer frequency, TF over GST control)","1.09 fold enrichment (6-mer frequency, TF over GST control)"
TGATGC,"1.49 fold enrichment (6-mer frequency, TF over GST control)","1.63 fold enrichment (6-mer frequency, TF over GST control)","1.65 fold enrichment (6-mer frequency, TF over GST control)","1.4 fold enrichment (6-mer frequency, TF over GST control)","1.64 fold enrichment (6-mer frequency, TF over GST control)","1.58 fold enrichment (6-mer frequency, TF over GST control)","1.42 fold enrichment (6-mer frequency, TF over GST control)","1.47 fold enrichment (6-mer frequency, TF over GST control)","1.72 fold enrichment (6-mer frequency, TF over GST control)"
TAACAA,"1.22 fold enrichment (6-mer frequency, TF over GST control)","1.22 fold enrichment (6-mer frequency, TF over GST control)","1.14 fold enrichment (6-mer frequency, TF over GST control)","1.18 fold enrichment (6-mer frequency, TF over GST control)","1.2 fold enrichment (6-mer frequency, TF over GST control)","1.19 fold enrichment (6-mer frequency, TF over GST control)","1.14 fold enrichment (6-mer frequency, TF over GST control)","1.13 fold enrichment (6-mer frequency, TF over GST control)","1.34 fold enrichment (6-mer frequency, TF over GST control)"
GATGCT,"1.18 fold enrichment (6-mer frequency, TF over GST control)","1.11 fold enrichment (6-mer frequency, TF over GST control)","1.14 fold enrichment (6-mer frequency, TF over GST control)","1.12 fold enrichment (6-mer frequency, TF over GST control)","1.12 fold enrichment (6-mer frequency, TF over GST control)","1.25 fold enrichment (6-mer frequency, TF over GST control)","1.23 fold enrichment (6-mer frequency, TF over GST control)","1.22 fold enrichment (6-mer frequency, TF over GST control)","1.2 fold enrichment (6-mer frequency, TF over GST control)"
ATACAG,"1.16 fold enrichment (6-mer frequency, TF over GST control)","1.11 fold enrichment (6-mer frequency, TF over GST control)","1.29 fold enrichment (6-mer frequency, TF over GST control)","1.16 fold enrichment (6-mer frequency, TF over GST control)","1.13 fold enrichment (6-mer frequency, TF over GST control)","1.16 fold enrichment (6-mer frequency, TF over GST control)","1.12 fold enrichment (6-mer frequency, TF over GST control)","1.15 fold enrichment (6-mer frequency, TF over GST control)","1.07 fold enrichment (6-mer frequency, TF over GST control)"
CATATA,"1.17 fold enrichment (6-mer frequency, TF over GST control)","1.07 fold enrichment (6-mer frequency, TF over GST control)","1.14 fold enrichment (6-mer frequency, TF over GST control)","1.08 fold enrichment (6-mer frequency, TF over GST control)","1.12 fold enrichment (6-mer frequency, TF over GST control)","1.06 fold enrichment (6-mer frequency, TF over GST control)","1.06 fold enrichment (6-mer frequency, TF over GST control)","1.06 fold enrichment (6-mer frequency, TF over GST control)","1.22 fold enrichment (6-mer frequency, TF over GST control)"
